PubChem BioAssay AID602342 (Broad Institute, 2012)
In all, about 340,000 compounds went through this assay and about 1,000 (0.29%) were called active.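 Rule for the calls: active = mean replicate activation score at least 90 and every replicate individually at or above 90; inconclusive = only one of the two criteria met; inactive = neither criterion met.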 What follows is part of a selection rich in actives, with near analogues and random picks from the rest.

Test: miR-122 Renilla sensor signal increase in Huh7, primary screen, miR-122 inhibitor project, cell-based, single point, plate reader (AID 602342);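 note: higher luciferase means less miR-122 activity so hits act as miR-122 inhibitors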
Conditions: Huh7 miR-122 Renilla luciferase sensor, 48 h, stronger effect = higher value, neutral wells = 0, positive control = 100; at 16.7 µM unless noted

Row | Compound | activation (reporter increase)
1 | CO[C@@H]1CN(C)C(=O)c2ccc(NC(=O)C3CCC3)cc2OC[C@H](C)N(C(=O)CN(C)C)C[C@H]1C | -7.5% (inactive)
2 | C[C@H](CO)N1C[C@H](C)[C@H](CN(C)C(=O)Nc2cccc3ccccc23)OCCCC[C@H](C)Oc2ccc(NC(=O)Nc3ccc4c(c3)OCO4)cc2C1=O | 6.96% (inactive)
3 | COc1ccc(S(=O)(=O)Nc2ccc(F)cc2)c(C)c1C | 231% [at 12.5 µM] (active)
4 | O=C(NC1CCCC1)[C@@H]1[C@@H](CO)[C@@H]2Cn3c(ccc(-c4ccc(F)cc4)c3=O)[C@H]1N2Cc1cocn1 | 1.2% (inactive)
5 | Cc1cc(-c2ccc(C)c(S(=O)(=O)Nc3ccc(S(N)(=O)=O)cc3)c2)on1 | 5.41% [at 12.5 µM] (inactive)
6 | Cc1ccc(-c2ccc3c(c2)O[C@@H](CN(C)C(=O)CC2CC2)[C@@H](C)CN([C@@H](C)CO)S3(=O)=O)cc1 | 12.9% (inactive)
7 | COc1ccc(OC)c(-n2cc3c(=O)n(C)c(=O)n(C)c3c2)c1 | 102% [at 12.5 µM] (active)
8 | Cn1c(=O)n(C)c2cc(S(=O)(=O)Nc3ccc(F)cc3)ccc21 | 44% [at 12.5 µM] (inactive)
9 | Cn1cnc([N+](=O)[O-])c1Sc1n[nH]c(N)n1 | -3.18% [at 12.5 µM] (inactive)
10 | CCc1ccc(-c2cc(C)no2)cc1S(=O)(=O)NCCc1ccc(S(N)(=O)=O)cc1 | 124% [at 12.5 µM] (active)
11 | CN(C)C(=O)C[C@@H]1CC[C@H]2[C@@H](COC[C@H](O)CN2S(=O)(=O)c2ccccc2)O1 | 0.2% (inactive)
12 | COc1ccc(C)cc1S(=O)(=O)Nc1cccc(Cl)c1Cl | 66.7% [at 12.5 µM] (inactive)
13 | COc1ccc(OC)c(/C=N/NC(=O)c2ccc[n+](CC(=O)c3ccccc3)c2)c1 | -4.06% [at 12.5 µM] (inactive)
14 | COc1cc(OC)c(C(=O)Nc2ccccc2-c2ccccc2)cc1OC | 9.15% [at 12.5 µM] (inactive)
15 | O=C(Oc1ccc(C(=S)N2CCOCC2)cc1)c1ccc(F)cc1 | 330% [at 12.5 µM] (active)
16 | COc1cccc(-c2cnc3c(NC(C)=O)cc(-c4cc(F)ccc4OC)cn23)c1 | 36.5% [at 12.5 µM] (inactive)
17 | C[C@@H]1CN([C@@H](C)CO)C(=O)c2cc(C#CC(C)(C)O)cnc2O[C@H]1CN(C)Cc1cccc(F)c1 | 0.476% (inactive)
18 | COc1ccc(F)cc1S(=O)(=O)Nc1ccc2c(c1)OCO2 | 99.7% [at 12.5 µM] (active)
19 | CCN(CC)S(=O)(=O)c1cc(C(=O)Nc2ccccn2)ccc1C | -6.4% [at 12.5 µM] (inactive)
20 | O=C(Nc1cc(S(=O)(=O)Nc2ccc(Cl)cc2)ccc1O)c1ccc(F)cc1F | 118% [at 12.5 µM] (active)
21 | O=C(C[C@@H]1CC[C@H]2[C@@H](COC[C@@H](O)CN2C(=O)c2ccc3c(c2)OCO3)O1)NC1Cc2ccccc2C1 | 5.8% (inactive)
22 | COc1ccc(CNS(=O)(=O)c2cc(-c3cc(C)no3)ccc2C(C)C)cc1 | 200% [at 12.5 µM] (active)
23 | O=S(=O)(/C=C/c1ccccc1)NCCc1ccccn1 | 73.3% [at 12.5 µM] (inactive)
24 | Cn1c(=O)c2cn(-c3cccc4ccccc34)cc2n(C)c1=O | -1.8% [at 12.5 µM] (inactive)
25 | O=C(C[C@@H]1CC[C@@H]2[C@H](COC[C@@H](O)CN2Cc2ccc(F)cc2)O1)NCc1ccncn1 | 5.81% (inactive)

Row | Compound | activation (reporter increase)
26 | CC(=O)NS(=O)(=O)c1ccc(NC(=S)NC(=O)C(C)(C)C)cc1 | -3.58% [at 12.5 µM] (inactive)
27 | CN(C)CCCNC(=O)C[C@@H]1C=C[C@H](NC(=O)Cc2cccnc2)[C@H](CO)O1 | 15.8% (inactive)
28 | O=[N+]([O-])c1ccccc1/C=C/CN1CCCC(CO)C1 (stereo not given) | 4.13% [at 12.5 µM] (inactive)
29 | CN1C(=O)c2cc(NC(=O)c3ccc(F)c(F)c3)ccc2OC[C@H]2O[C@@H](CC(=O)N3CCCCC3)CC[C@H]21 | -8.45% (inactive)
30 | N#CCCN(C(=O)Nc1ccc(Cl)c(Cl)c1)C1CCCCC1 | -4.25% [at 12.5 µM] (inactive)
31 | CCOC(=O)c1c(S(=O)(=O)NCC(=O)Nc2ccc(C)cc2)c(C)n(C)c1C | 3.19% [at 12.5 µM] (inactive)
32 | CC(=O)Nc1ccc2nc(NC(=O)CS(=O)(=O)c3ccc(F)cc3)sc2c1 | 5.07% [at 12.5 µM] (inactive)
33 | COc1ccc(C)cc1S(=O)(=O)Nc1cc2c3c(c1)CCC(=O)N3CCC2 | 150% [at 12.5 µM] (active)
34 | CCOC(=O)c1c(C)[nH]c(C)c1S(=O)(=O)NCCCc1ccco1 | 128% [at 12.5 µM] (active)
35 | C[C@@H]1CCCCO[C@@H](CN(C)S(=O)(=O)c2cn(C)cn2)[C@@H](C)CN([C@@H](C)CO)C(=O)c2cc(NC(=O)Nc3ccc(C(F)(F)F)cc3)ccc2O1 | -9.96% (inactive)
36 | CN(C)C(=O)[C@@H]1[C@@H](CO)[C@@H]2Cn3c(cccc3=O)[C@H]1N2CC1CCCCC1 | -3.4% (inactive)
37 | COc1ccc(NS(=O)(=O)c2ccc(NC(=S)NC(=O)CC(C)C)cc2)cc1 | 161% [at 12.5 µM] (active)
38 | O=C1c2ccccc2C(=O)C1c1ccccc1F | -3.15% [at 12.5 µM] (inactive)
39 | C[C@@H]1CCCCO[C@@H](CN(C)Cc2ccncc2)[C@H](C)CN([C@@H](C)CO)C(=O)c2cc(N(C)C)ccc2O1 | 9.37% (inactive)
40 | C[C@H]1CN([C@@H](C)CO)C(=O)c2cc(N(C)C)ccc2O[C@@H]1CN(C)S(=O)(=O)c1ccc(Cl)cc1 | 47.5% (inactive)
41 | C[C@@H]1CN([C@H](C)CO)C(=O)c2cc(C#CCN(C)C)cnc2O[C@H]1CN(C)C(=O)NC1CCCC1 | 26% (inactive)
42 | COCC(=O)Nc1ccc2c(c1)C(=O)N(C)[C@H]1CC[C@@H](CC(=O)NCc3cccc(F)c3)O[C@H]1CO2 | 62.5% (inactive)
43 | O=C(NNC(=O)C1CCC1)c1ccccc1 | 1.59% [at 12.5 µM] (inactive)
44 | CCCC#Cc1cnc2c(c1)C(=O)N([C@H](C)CO)C[C@H](C)[C@H](CN(C)S(=O)(=O)c1cn(C)cn1)O2 | -3.62% (inactive)
45 | COc1ccc(C)cc1S(=O)(=O)NC1CCCCC1 | 375% [at 12.5 µM] (active)
46 | CC(C)c1ccc(S(=O)(=O)NC2CCCC2)cc1 | 51.5% [at 12.5 µM] (inactive)
47 | COc1ccc(F)cc1S(=O)(=O)NCC(c1ccc2c(c1)OCO2)N1CCN(C)CC1 (stereo not given) | 2.63% [at 12.5 µM] (inactive)
48 | COc1cccc(-n2cc3c(c2-c2ccccc2)c(=O)n(C)c(=O)n3C)c1 | 13% [at 12.5 µM] (inactive)
49 | COc1ccc(NS(=O)(=O)c2ccc(F)cc2F)cn1 | -2.63% [at 12.5 µM] (inactive)
50 | CC1CCCCC1NC(=O)COc1ccc(C#N)cc1 (stereo not given) | -5.71% [at 12.5 µM] (inactive)
